# In the supplement of paper PMC3334620:
# The full ranking holds about 33,000 sequences; the median of “E-score (-0.5 to 0.5)” is about -0.0034, and the highest 2% start at about 0.25. The full list was thinned out, with the highest values kept by preference.
# Target: T1, Yap3 (UniProt P38749)
# T1 sequence: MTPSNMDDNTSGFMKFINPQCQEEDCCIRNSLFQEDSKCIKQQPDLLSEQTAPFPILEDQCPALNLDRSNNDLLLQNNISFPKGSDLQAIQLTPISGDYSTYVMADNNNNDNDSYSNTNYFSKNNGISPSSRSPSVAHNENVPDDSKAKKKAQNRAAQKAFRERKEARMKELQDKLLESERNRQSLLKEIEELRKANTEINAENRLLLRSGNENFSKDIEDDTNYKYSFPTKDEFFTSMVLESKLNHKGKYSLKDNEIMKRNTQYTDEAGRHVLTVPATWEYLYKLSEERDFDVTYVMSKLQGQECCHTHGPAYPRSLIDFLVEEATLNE
# Assay: PBM E-score (8-mer binding enrichment) (E-score (-0.5 to 0.5)); higher = stronger / more preferred TF binding
# Conditions: protein concentration: 100 nM; construct: GST-full length
# Description: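 Universal 'all 10-mer' protein binding microarrays (Agilent AMADID 015681) probed with GST-tagged S. cerevisiae TFs (full-length or DBD) made by in vitro transcription/translation (PURExpress), about 100-200 nM. Bound TF was detected with fluorescent anti-GST. Each ungapped 8-mer (which stands for itself and its reverse complement) is scored by the PBM enrichment score (E-score), a modified Wilcoxon-Mann-Whitney statistic from -0.5 to +0.5, computed with the Universal PBM Analysis Suite. Scale: above 0.35 generally sequence-specific binding.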
row,Sequence,PBM E-score
1,ATGACAAA,0.307
2,GTTACTGA,0.106
3,ATATCAAG,0.26
4,AAGTCGCG,0.146
5,AATACGTG,0.0823
6,AAGTAAAG,0.103
7,TTAGTCAA,0.27
8,ATAAAGTG,0.271
9,CTGAAATA,0.165
10,GTAGTTAA,0.142
11,CCATTACG,0.0884
12,AATAGTAT,0.229
13,GCAAATAC,0.0311
14,GAGAACAA,0.311
15,CATGATTC,0.0254
16,CAATAATA,0.237
17,CGGCCCAG,-0.332
18,GATAATTA,0.251
19,ATTTATAG,0.206
20,CATATTAC,0.282
21,AGTAAATC,0.159
22,AGTTCTAA,-0.0287
23,AACGCGAG,0.126
24,CTGTTCAA,0.0116
25,ACAGCAGG,-0.126

row,Sequence,PBM E-score
1,CGGCATTA,0.21
2,AGCTTTCC,-0.0722
3,AGGTGCCG,-0.101
4,ATCGACAT,0.0988
5,GATTCACA,0.00517
6,CGTAATGA,0.241
7,ATTACGCA,0.233
8,GGATACGA,0.0439
9,AATAGCGT,0.195
10,CTCCAGGC,-0.0968
11,GGGGAGAC,-0.304
12,CTTAATAC,0.0534
13,TATCTCAA,0.256
14,GACTGCAA,-0.0662
15,AATTAGGG,-0.107
16,GACGAAAA,0.264
17,AGAATAAT,0.24
18,CAGACAAA,0.126
19,ACTAGCAT,-0.0172
20,AACGCGAA,0.298
21,TCAAGCAA,-0.15
22,CGCGCTGA,0.0303
23,AAATCCAG,0.249
24,GATGACAC,0.132
25,AAGTTGCC,-0.0508

row,Sequence,PBM E-score
1,CTTTGATC,-0.0556
2,ATTTCTAG,0.083
3,GGACATAA,0.0711
4,AAGATACT,-0.0357
5,AAGTATAC,0.266
6,ACAGATGG,0.00201
7,ACCGCGAA,-0.00285
8,CCATCGTA,0.0169
9,GGAATCTA,0.0443
10,CAAATCAA,0.267
11,AATTCGCG,0.0991
12,ACATTACA,0.131
13,CTTAGTAA,0.429
14,AGGCCACA,-0.191
15,AATAGAAG,0.0527
16,CTTTTAAC,0.0122
17,AACCAGCG,-0.0042
18,GAAATACC,0.0809
19,CTGTAAGC,-0.0121
20,GCTTTGTA,0.259
21,AAATTACG,0.172
22,AATGCAAC,0.104
23,ATAATACC,0.226
24,AATTACTG,0.218
25,CCATGTAG,-0.014

row,Sequence,PBM E-score
1,AAAAACTA,0.256
2,ACAGATCC,0.145
3,AAATTTCC,0.125
4,AACAGAAA,0.157
5,AATGGAAC,0.12
6,TGACGTAA,0.368
7,GTTAGTGA,0.0844
8,CATATTTC,0.0493
9,CTTTGTTC,0.0752
10,AAAATTGC,0.0358
11,AGTGCATC,-0.0272
12,CATTATCA,0.161
13,CCTATTAA,0.0368
14,GGAATTTA,0.173
15,CATGTTGA,0.255
16,ATTAGTCA,0.42
17,GCGAAGGA,-0.201
18,CTTAGTCA,0.373
19,AACAACAT,0.191
20,GCATTTTA,0.227
21,ACGGAAAA,0.107
22,ATACCTAC,-0.0217
23,AGTATAAT,0.293
24,GAGGACGC,-0.1
25,ATAAATCA,0.207

row,Sequence,PBM E-score
1,CTGGGCCC,-0.273
2,AAGCGCTA,0.0946
3,ACTAATAG,0.244
4,ATATACTC,0.126
5,GAAAACTA,0.16
6,AAATATCA,0.187
7,GGGATTAC,0.00382
8,AGTAATAT,0.295
9,ACGAAAAA,0.0676
10,CGGTTCGA,0.0689
11,CGGAGCAG,-0.191
12,AAGCGCTT,0.321
13,ACGATACC,0.157
14,AGAATACG,0.0873
15,CTTAACAC,0.114
16,CACATTAC,0.276
17,GGTCTAGA,-0.104
18,CGCAGCGA,-0.0766
19,ATATGGAC,0.0106
20,GGAATTAA,0.233
21,TAAATGAA,0.117
22,ATTAATCC,0.0925
23,AGCATATA,0.0558
24,AGAAATTC,0.0349
25,GAAATATC,0.0879

row,Sequence,PBM E-score
1,CCGAACCA,-0.116
2,AGTAATTG,0.164
3,ACACGGAA,0.0309
4,AATTGGGT,0.331
5,GTTAATCA,0.256
6,GGCTTCCC,-0.127
7,ACATACCC,0.0479
8,ACGTATTA,0.282
9,AATATATA,0.229
10,CATACGTA,0.156
11,AGTGCATA,-0.0677
12,CCGCGAGG,-0.0632
13,CAAAGTGA,0.0818
14,CACAACAC,0.173
15,ACTAATCT,0.00634
16,ATGTAAGC,0.264
17,ATCGTGGG,0.11
18,CATAATAG,0.189
19,AATATTCA,0.223
20,ATTGTTAC,0.288
21,CATGGGCA,-0.0447
22,CATAGGCA,-0.0267
23,ACGCACGC,0.262
24,CCAGAAAC,0.0139
25,CGAGTGTA,-0.0629

row,Sequence,PBM E-score
1,TCCTTCAA,0.026
2,ATGTGATA,0.255
3,ATTATCTG,0.119
4,GATATGCC,-0.0864
5,TACAGCTA,-0.115
6,AGGATCAG,-0.151
7,TGATAACA,0.258
8,AAAAATTA,0.29
9,CCTTATGA,0.113
10,AGGGGCAA,0.0575
11,AAGCGGAC,-0.025
12,AATGTTGA,0.0691
13,AATAAAGG,-0.0245
14,CCAGCCCG,-0.258
15,GACAGAAA,0.183
16,AATAGTTG,0.267
17,ACATGTTG,0.13
18,AAAATCTA,0.0549
19,GACAACAC,0.00619
20,ACACATGT,0.0237
21,GTGACTAA,0.262
22,CAGTTAGG,0.149
23,AAATAATG,0.24
24,ACTTTACT,0.284
